The supplement of paper PMC8728848
Shown is part of a subset that was picked to be rich in the strongest signals.

How the values were obtained:
Experiment in all cases: glycan array binding signal (z-score within array); higher = stronger binding
Conditions in all cases: glycan notation: IUPAC condensed, linker removed
[1] = target: Fuc(a1-2)Gal
Procedure, shortened: (§1)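 Glycan array binding is given as a within-array Z-score, which can be read as non-binding when negative. The arrays, 3228 of them, came from the Consortium for Functional Glycomics database and were retained only where the protein sequence was available. Z-scores were averaged across arrays of the same protein sequence at different concentrations or buffers and across linkers.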

[2] = target: Fuc(a1-2)Gal(b1-3)GalNAc(b1-3)Gal
Procedure, shortened: as §1

[3] = target: Fuc(a1-2)Gal(b1-4)[Fuc(a1-3)]GlcNAc
Procedure, shortened: as §1

[4] = target: Fuc(a1-2)Gal(b1-4)[Fuc(a1-3)]GlcNAc(b1-2)Man(a1-3)[Fuc(a1-2)Gal(b1-4)[Fuc(a1-3)]GlcNAc(b1-2)Man(a1-6)]Man(b1-4)GlcNAc(b1-4)[Fuc(a1-6)]GlcNAc
Procedure, shortened: as §1

[5] = target: Fuc(a1-2)[Gal(a1-3)]Gal
Procedure, shortened: as §1

[6] = target: Fuc(a1-2)[Gal(a1-3)]Gal(b1-3)GlcNAc(b1-6)GalNAc
Procedure, shortened: as §1

[7] = target: Fuc(a1-2)[Gal(a1-3)]Gal(b1-4)GlcNAc(b1-2)Man
Procedure, shortened: as §1

[8] = target: Fuc(a1-2)[GalNAc(a1-3)]Gal
Procedure, shortened: as §1

[9] = target: Fuc(a1-2)[GalNAc(a1-3)]Gal(b1-4)Glc
Procedure, shortened: as §1

[10] = target: Fuc(a1-2)[GalNAc(a1-3)]Gal(b1-4)GlcNAc
Procedure, shortened: as §1

[11] = target: Fuc(a1-2)[GalNAc(a1-3)]Gal(b1-4)GlcNAc(b1-2)Man(a1-3)[Fuc(a1-2)[GalNAc(a1-3)]Gal(b1-4)GlcNAc(b1-2)Man(a1-6)]Man(b1-4)GlcNAc(b1-4)[Fuc(a1-6)]GlcNAc
Procedure, shortened: as §1

[12] = target: Fuc(a1-2)[GalNAc(a1-3)]Gal(b1-4)GlcNAc(b1-3)GalNAc
Procedure, shortened: as §1

[13] = target: Fuc(a1-3)[Gal(b1-4)]Glc6S
Procedure, shortened: as §1

[14] = target: Fuc(a1-3)[GalNAc(b1-4)]GlcNAc
Procedure, shortened: as §1

[15] = target: Fuc(a1-4)GlcNAc
Procedure, shortened: as §1

[16] = target: Gal(a1-3)Gal(b1-3)GlcNAc(b1-3)GalNAc
Procedure, shortened: as §1

[17] = target: Gal(a1-3)Gal(b1-4)GlcNAc(b1-6)GalNAc
Procedure, shortened: as §1

[18] = target: Gal(a1-4)Gal(b1-4)GlcNAc(b1-2)Man(a1-3)[Gal(a1-4)Gal(b1-4)GlcNAc(b1-2)Man(a1-6)]Man(b1-4)GlcNAc(b1-4)GlcNAc
Procedure, shortened: as §1

[19] = target: Gal(b1-3)Gal(b1-4)GlcNAc
Procedure, shortened: as §1

[20] = target: Gal(b1-3)GlcNAc(b1-2)Man(a1-3)[Gal(b1-3)GlcNAc(b1-2)Man(a1-6)]Man(b1-4)GlcNAc(b1-4)GlcNAc
Procedure, shortened: as §1

[21] = target: Gal(b1-3)GlcNAc(b1-3)Gal(b1-4)GlcNAc(b1-2)Man(a1-3)[Gal(b1-3)GlcNAc(b1-3)Gal(b1-4)GlcNAc(b1-2)Man(a1-6)]Man(b1-4)GlcNAc(b1-4)GlcNAc
Procedure, shortened: as §1

[22] = target: Gal(b1-3)[Fuc(a1-4)]GlcNAc(b1-2)Man
Procedure, shortened: as §1

[23] = target: Gal(b1-3)[Fuc(a1-4)]GlcNAc(b1-3)Gal(b1-3)[Fuc(a1-4)]GlcNAc
Procedure, shortened: as §1

[24] = target: Gal(b1-3)[Neu5Ac(b2-6)]GalNAc
Procedure, shortened: as §1

[25] = target: Gal(b1-4)Glc
Procedure, shortened: as §1

[26] = target: Gal(b1-4)GlcNAc(b1-2)Man
Procedure, shortened: as §1

[27] = target: Gal(b1-4)GlcNAc(b1-2)Man(a1-6)Man(b1-4)GlcNAc(b1-4)GlcNAc
Procedure, shortened: as §1

[28] = target: Gal(b1-4)GlcNAc(b1-3)Gal(b1-4)GlcNAc(b1-3)Gal(b1-4)GlcNAc(b1-2)Man(a1-3)[Gal(b1-4)GlcNAc(b1-3)Gal(b1-4)GlcNAc(b1-3)Gal(b1-4)GlcNAc(b1-2)Man(a1-6)]Man(b1-4)GlcNAc(b1-4)[Fuc(a1-6)]GlcNAc
Procedure, shortened: as §1

[29] = target: Gal(b1-4)GlcNAc(b1-3)Gal(b1-4)GlcNAc(b1-3)Gal(b1-4)GlcNAc(b1-2)[Gal(b1-4)GlcNAc(b1-3)Gal(b1-4)GlcNAc(b1-3)Gal(b1-4)GlcNAc(b1-6)]Man(a1-6)[Gal(b1-4)GlcNAc(b1-3)Gal(b1-4)GlcNAc(b1-3)Gal(b1-4)GlcNAc(b1-2)Man(a1-3)]Man(b1-4)GlcNAc(b1-4)[Fuc(a1-6)]GlcNAc
Procedure, shortened: as §1

B1: LBL-152 (Laetiporus bicolor), B0D650 (protein)
chain: MSNEYNPPLGIAFRLCGLASDRVLFSRVSPSPEVFHHPKSEVYPDQWFVAIPGSGQNAGCYAIKSKNTGKVLFSRMSPDPRVGHIDGDGKYPDNWFKFEAGSGKYAGYFRLRAVASDTVLVSRTSTGTDTQVINYPATSAKYDDQYFTILFDHHHHHH
glycan array binding signal (z-score) [1]: -0.151 | glycan array binding signal (z-score) [2]: -0.162 | glycan array binding signal (z-score) [3]: -0.157 | glycan array binding signal (z-score) [4]: -0.147 | glycan array binding signal (z-score) [5]: -0.145 | glycan array binding signal (z-score) [6]: -0.156 | glycan array binding signal (z-score) [7]: -0.153 | glycan array binding signal (z-score) [8]: -0.151 | glycan array binding signal (z-score) [9]: -0.157 | glycan array binding signal (z-score) [10]: -0.156 | glycan array binding signal (z-score) [11]: -0.156 | glycan array binding signal (z-score) [12]: -0.155 | glycan array binding signal (z-score) [13]: -0.156 | glycan array binding signal (z-score) [14]: -0.141 | glycan array binding signal (z-score) [15]: -0.151 | glycan array binding signal (z-score) [16]: -0.158 | glycan array binding signal (z-score) [17]: -0.162 | glycan array binding signal (z-score) [18]: -0.132 | glycan array binding signal (z-score) [19]: -0.158 | glycan array binding signal (z-score) [20]: -0.154 | glycan array binding signal (z-score) [21]: -0.136 | glycan array binding signal (z-score) [22]: -0.159 | glycan array binding signal (z-score) [23]: -0.16 | glycan array binding signal (z-score) [24]: -0.154 | glycan array binding signal (z-score) [25]: -0.156 | glycan array binding signal (z-score) [26]: -0.148 | glycan array binding signal (z-score) [27]: -0.156 | glycan array binding signal (z-score) [28]: 5.46 | glycan array binding signal (z-score) [29]: 4.41
